# In PubChem BioAssay (Tox21):
# The source made the active and inactive calls. Calls come from the whole dose curve; as a rule, active = well fitted curve in the direction sought with a large enough effect in the repeat runs; inconclusive = weak or mixed curves; inactive = flat fitted curve, though single readings scatter.
# Assay: qHTS assay to test for compound auto fluorescence at 460 nm (blue) in HEK293 cell free culture (AID 720681)
# Settings: cell-free medium, autofluorescence 405/460 nm (blue); series mostly up to 91.3 µM
# From the text: U.S. Tox21 Program National Center for Advancing Translational Sciences [NCATS] NIH Chemical Genomics Center [NCGC] U.S. Environmental Protection Agency [EPA] National Institutes of Environmental Health Sciences [NIEHS] National Toxicology Program [NTP] U.S. Food and Drug Administration [FDA] Tox21 Assay Overview: Compound auto fluorescence often interferes with screening of the compound library against various biological targets and signaling pathways. Some of these compounds may have fluorophoric properties. Such properties may interfere with the assay outputs resulting in false positives and/or negatives. To decrease such complications and ensure the compound activities are relevant in terms of biological response, the Tox21 10K compound library was screened for auto fluorescence. From the fluorophores used as reporter signals in our screening assays, the auto fluorescence equivalencies of compounds against three fluorophores have been evaluated: Triamterene, Fluorescein and Rose Bengal sodium for blue, green and red fluorescence, respectively. The fluorescence intensities were measured using Excitation/Emission wavelengths at 405/460nm, 485/535nm and 540/590nm for blue, green and red labels, respectively. This assay includes the blue fluorescence data.
# Tox21 Assay Protocol Summary: 5 uL of culture medium (DMEM containing 10% FBS) per well was dispensed into black wall/clear bottom 1536-well plates using a Multidrop Combi Dispenser (ThermoFisher Scientific, Waltham, MA). After 23 nL compound or DMSO vehicle was transferred into assay plate by a pintool work station (Kalypsys, San Diego, CA), fluorescence intensities in the assay plates were measured by an Envision (PerkinElmer, Shelton, CT) plate reader using three labels for measuring blue, green and red fluorescence at […] 460, 535 and 590nm respectively.
# % is set by controls: 0 for no effect and ±100 for the full control effect.
SMILES,outcome,"fluorescence, % of fluorescent control"
COc1nc(N)nc2nc[nH]c12,inactive,–
CC(=O)O[Si](C)(OC(C)=O)OC(C)=O,inactive,–
CC1=NN(c2ccc(S(=O)(=O)O)cc2)C(=O)C1,inactive,–
CN(C)CCN(C)CCO,inactive,–
CCC/C=C(\C=O)CC,inactive,–
CC/C(C)=N\O[Si](C)(O/N=C(\C)CC)O/N=C(\C)CC,inactive,–
Cc1ccccc1C(N)=O,inactive,–
CC(N)CCCC(C)(C)O (stereo not given),inactive,–
O=C(O)CSCC(=O)NC1CCSC1=O (stereo not given),inactive,–
N#CCC(=O)NN,inactive,–
CCCCCCCCCOC(=O)c1ccccc1C(=O)OCCCCCCCCC,inactive,–
CCCCCc1cccc(=O)o1,inactive,–
OC[C@@H](O)C(O)[C@@H](O)CO (stereo not given in full),inactive,–
CCC(=O)c1c(O)cc(O)cc1O,inactive,–
Cc1c(N)cccc1Cl,inactive,–
CC(Oc1cc(Cl)ccc1Cl)C(=O)O (stereo not given),inactive,–
Cc1ncc([N+](=O)[O-])n1CC(C)O (stereo not given),inactive,–
NCCOCCN,inactive,–
CC(=O)O[C@@H]1CC2CCC1(C)C2(C)C (stereo not given in full),inactive,–
CN(C)CCCCl,inactive,–

SMILES,outcome,"fluorescence, % of fluorescent control"
CCCC(CC)c1ccccc1 (stereo not given),inactive,–
ONc1ccccc1,inactive,–
CCCCOC(=O)C(C)O (stereo not given),inactive,–
CC(C)(C)NC[C@H](O)COc1cccc2c1CCCC2=O,–,0.0024% [at 18.6 µM] (inactive)
CC(C)Cn1cnc2c1c(=O)n(C)c(=O)n2C,inactive,–
COC(=O)c1cc(Cl)cc(Cl)c1,inactive,–
CC1(C)Cc2cccc(N)c2O1,inactive,–
CC(C)COC(=O)c1ccccc1,inactive,–
Cc1cc(C)c(C(=O)O)c(C)c1,inactive,–
CCCCCCCCCCOC(C)=O,inactive,–
C=CCOC(=O)CCCCCC,inactive,–
CCCSSCCC,inactive,–
O=C(NCN1CCOCC1)c1cnccn1,inactive,–
CCCCOCC(C)O (stereo not given),inactive,–
CCCCCCCCCCCCCCCCCC#N,inactive,–
CC(C)OC(=O)CCC(=O)OC(C)C,inactive,–
Cc1ccc(C(C)NC(=O)[C@@H](NC(=O)OC(C)C)C(C)C)cc1 (stereo not given in full),inactive,–
CCc1occc(=O)c1O,inactive,–
O=C(Cl)c1ccccc1[N+](=O)[O-],inactive,–
C[C@H]1[C@@H](c2ccccc2)NC(=O)N1C,inactive,–
